Measurements reported in the antibiotic and cytotoxicity screens of Wong et al. (2023).
In all, about 39,000 compounds went through this assay and about 3,300 (8.5%) were called active. This is one part of a sample in which actives are shown more often than they occur.

What follows are compounds tested on HepG2 (assay: cytotoxicity call (relative viability < 0.9)). Settings: 10 µM.

Row | SMILES | cytotoxicity call
1 | CO[C@@H]1CN(C)C(=O)c2cc(NC(=O)Nc3cccc(Cl)c3)ccc2OC[C@H](C)N(C(=O)Nc2c(C)noc2C)C[C@@H]1C | inactive
2 | C[C@H](CO)N1C[C@H](C)[C@H](CN(C)Cc2ccc(C(F)(F)F)cc2)OCCCC[C@H](C)Oc2ccc(N(C)C)cc2C1=O | inactive
3 | CC(=O)N[C@H]1[C@H]([C@H](O)[C@H](O)CO)OC(C(=O)O)=C[C@@H]1NC(=N)N | inactive
4 | C[C@@H]1CCCCO[C@H](CN(C)C(=O)Nc2cccc3ccccc23)[C@H](C)CN([C@@H](C)CO)C(=O)c2cc(NC(=O)Nc3ccc(C(F)(F)F)cc3)ccc2O1 | active
5 | O=C(NC1CC1)[C@@H]1c2ccccc2C(=O)N(Cc2cc(C(F)(F)F)cc(C(F)(F)F)c2)[C@H]1c1ccc(CO)cc1 | inactive
6 | C[C@@H]1CN([C@@H](C)CO)C(=O)Cc2cc(NC(=O)Nc3cccc4ccccc34)ccc2O[C@H]1CN(C)Cc1ccc2c(c1)OCO2 | active
7 | COC(=O)C[C@H]1O[C@]2(C(=O)N(Cc3ccccc3)c3ccc(I)cc32)[C@@H](C)[C@@H]1[Si](C)(C)c1ccc(OC)cc1 | inactive
8 | COc1ccc2c3c(n(c2c1)C)[C@H](CO)N(C[C@]13CCN(CC1)C(=O)CN1CCOCC1)C(=O)Nc1ccc(cc1)F | inactive
9 | COc1ccc2c3c([nH]c2c1)[C@@H](CO)N(Cc1ccc(cc1)Cl)C[C@]13CCN(CC1)Cc1nccs1 | inactive
10 | C[C@H]1CN([C@@H](C)CO)C(=O)Cc2cc(NC(=O)NC3CCCCC3)ccc2O[C@H]1CN(C)Cc1ccc(C(F)(F)F)cc1 | active
11 | Cc1ccc(S(=O)(=O)Nc2ccc3c(c2)CC(=O)N([C@H](C)CO)C[C@@H](C)[C@H](CN(C)Cc2ccc(-c4ccccc4)cc2)O3)cc1 | active
12 | COc1ccc(cc1)S(=O)(=O)N1C[C@]2(C1)CN([C@H](CO)c1c2c2ccc(cc2n1C)OC)C(=O)CN(C)C | active
13 | C[C@H]1CN([C@@H](C)CO)C(=O)CCCn2nncc2CO[C@H]1CN(C)Cc1ccc2c(c1)OCCN2C | inactive
14 | C[C@@H]1CN([C@H](C)CO)C(=O)Cc2cc(NC(=O)CCCCCC(=O)Nc3ccccc3N)ccc2O[C@@H]1CN(C)Cc1ccccc1 | inactive
15 | CO[C@@H]1CN(C)C(=O)c2ccc(NC(=O)C3CC3)cc2OC[C@@H](C)N(C(=O)C2CCOCC2)C[C@@H]1C | inactive
16 | O=C(NO)c1cn(-c2ccc(C[C@H]3C(=O)O[C@@H](Cc4ccccc4)[C@H]4[C@@H]5C=CCCC=C5CN43)cc2)nn1 | active
17 | C[C@H](NC(=O)[C@H]1N[C@H]2c3ccc(-c4ccc(C(=O)N(C)C)cc4)c(=O)n3C[C@H]2[C@@H]1CO)c1ccccc1 | inactive
18 | CCOC(=O)Cc1csc(/C(=N/O)C(N)=O)n1 | inactive
19 | C[C@@H]1CCCCO[C@H](CN(C)C(=O)NC2CCCCC2)[C@@H](C)CN([C@H](C)CO)C(=O)c2cc(NC(=O)Nc3ccccc3)ccc2O1 | inactive
20 | C[C@@H]1CN([C@H](C)CO)C(=O)c2cc(NC(=O)CCN3CCOCC3)ccc2O[C@@H]1CN(C)Cc1ccc2c(c1)OCO2 | inactive
21 | COc1ccc(NC(=O)Nc2ccc3c(c2)C(=O)N([C@H](C)CO)C[C@H](C)[C@@H](CN(C)Cc2ccncc2)OCCCC[C@H](C)O3)cc1 | inactive
22 | CCN1CCCC1CNC(=O)c1cc(S(N)(=O)=O)ccc1OC (centres undefined) | inactive
23 | C[C@@H]1CCCCO[C@@H](CN(C)Cc2ccc(C(=O)O)cc2)[C@H](C)CN([C@@H](C)CO)C(=O)c2cc(NS(=O)(=O)c3ccc(F)cc3)ccc2O1 | inactive

Row | SMILES | cytotoxicity call
24 | CN1C(=O)[C@@H]2[C@@H]3C[C@H]4[C@@H](O[C@H]1[C@H]42)[C@H]3O | inactive
25 | COc1ccc(S(=O)(=O)Nc2ccc3c(c2)C(=O)N([C@H](C)CO)C[C@@H](C)[C@@H](CN(C)C(=O)Nc2cccc4ccccc24)O3)cc1 | inactive
26 | COc1cc2nccc(Oc3ccc(NC(=O)c4cn(C(C)C)c(=O)n(-c5ccc(F)cc5)c4=O)cc3F)c2cc1OC | active
27 | COc1ccc(NC(=O)N(C)C[C@@H]2OCCCC[C@@H](C)Oc3ccc(NC(=O)CCC(F)(F)F)cc3C(=O)N([C@@H](C)CO)C[C@H]2C)cc1 | inactive
28 | C[C@@H]1CN([C@@H](C)CO)C(=O)Cc2cc(NC(=O)NC3CCCCC3)ccc2O[C@@H]1CN(C)Cc1ccc(Cl)c(Cl)c1 | active
29 | C=CC[C@@H](CC(=O)N[C@H](CO)Cc1ccccc1)C(=O)N[C@H](C)COC(=O)[C@H](CC=C)CC(=O)OC(C)(C)C | inactive
30 | O=C1CN(/N=C/c2ccc([N+](=O)[O-])o2)C(=O)N1 | active
31 | CN(Cc1cnc2nc(N)nc(N)c2n1)c1ccc(C(=O)NC(CCC(=O)O)C(=O)O)cc1.O (centres undefined) | active
32 | COCC#Cc1cnc2c(c1)C(=O)N([C@H](C)CO)C[C@@H](C)[C@@H](CN(C)S(=O)(=O)c1cn(C)cn1)O2 | inactive
33 | COc1ccc(-c2cnc3c(c2)C(=O)N([C@H](C)CO)C[C@@H](C)[C@H](CN(C)C(=O)Cc2ccccn2)O3)cc1 | inactive
34 | CC(C)C[C@@H]1NC(=O)[C@@H](C(C)C)NC(=O)[C@@H]2CCCN2C(=O)[C@@H](CC(=O)O)NC(=O)[C@@H](Cc2c[nH]c3ccccc23)NC1=O | inactive
35 | COc1cccc(C#Cc2ccc3c(c2)O[C@H](CN(C)C(=O)c2ccccn2)[C@@H](C)CN([C@H](C)CO)S3(=O)=O)c1 | inactive
36 | C[C@H]1CN([C@@H](C)CO)C(=O)c2cccc(NC(=O)NC3CCCCC3)c2O[C@H]1CN(C)C(=O)Nc1cccc2ccccc12 | inactive
37 | CN(C)C=C(C=[N+](C)C)c1[nH]ncc1N | inactive
38 | Nc1cccc2c(=O)[nH][nH]c(=O)c12 | inactive
39 | C[C@@H]1CN([C@H](C)CO)S(=O)(=O)c2ccc(C#Cc3ccc(F)cc3)cc2O[C@@H]1CN(C)CC1CC1 | inactive
40 | CC(=O)N[C@@H]1[C@@H](O)[C@H](O)[C@H](CO)O[C@@H]1O | inactive
41 | C[C@H](CO)N1C[C@H](C)[C@H](CN(C)S(=O)(=O)c2ccccc2)OCCCC[C@H](C)Oc2ccc(NC(=O)NC3CCCCC3)cc2C1=O | active
42 | C[C@H](CO)N1C[C@H](C)[C@@H](CN(C)S(C)(=O)=O)Oc2c(cccc2N(C)C)C1=O | inactive
43 | CC(/C=C/C(=O)NO)=C\c1ccccc1OCc1cn(CCNC(=O)[C@@H](NS(=O)(=O)c2ccc(C)cc2)C(C)C)nn1 | inactive
44 | Cc1cn([C@H]2O[C@@H](CO)[C@H](O)[C@H]2F)c(=O)[nH]c1=O | inactive
45 | CN1C(=O)c2cc(NC(=O)C3CCOCC3)ccc2OC[C@@H]2O[C@@H](CC(=O)NCCc3ccncc3)CC[C@@H]21 | inactive
46 | C[C@@H]1CN([C@H](C)CO)C(=O)c2cccc(NC(=O)C3CC3)c2O[C@@H]1CN(C)S(=O)(=O)c1cccs1 | inactive

Row | SMILES | cytotoxicity call
47 | C[C@@H]1CN([C@H](C)CO)C(=O)c2cc(Br)cnc2O[C@@H]1CN(C)Cc1ccc2c(c1)OCO2 | inactive
48 | CCS(=O)(=O)N1C[C@]2(CCN(CC2)C(=O)c2cccnc2)c2c(n(c3cc(ccc23)OC)C)[C@@H]1CO | inactive
49 | COc1ccc(NC(=O)N(C)C[C@@H]2OCc3ccccc3-c3c(n(C)c4ccccc34)C(=O)N([C@H](C)CO)C[C@@H]2C)c(OC)c1 | inactive
50 | O=C(Cn1cc(COc2ccc(-n3cccc3)cc2)nn1)NS(=O)(=O)c1ccccc1C(F)(F)F | inactive
51 | C[C@H]1CCCCO[C@H](CN(C)Cc2ccccc2)[C@@H](C)CN([C@@H](C)CO)C(=O)c2cc(NC(=O)Nc3ccc(C(F)(F)F)cc3)ccc2O1 | active
52 | CN(C)CC(=O)N[C@H]1CC[C@@H](CCn2cc(CN(C)C)nn2)O[C@H]1CO | inactive
53 | Clc1ccc(C(Cn2ccnc2)OCc2c(Cl)cccc2Cl)c(Cl)c1.O=[N+]([O-])O (centres undefined) | inactive
54 | C[C@H]1CN([C@@H](C)CO)C(=O)c2cccc(NC(=O)c3cnccn3)c2O[C@@H]1CN(C)S(=O)(=O)c1ccccc1 | inactive
55 | C=CCOC(=O)[C@H]1[C@@H]2C(=O)O[C@@H](c3ccccc3)[C@@H](c3ccccc3)N2[C@@H](c2ccc(OCCOC(=O)[C@H]3C[C@H]4C(=O)N[C@@H](Cc5ccccc5)C(=O)N4[C@H]3c3ccc(O)cc3)cc2)[C@]12C(=O)Nc1ccccc12 | inactive
56 | C[C@@H]1CN([C@H](C)CO)C(=O)c2cc(NS(=O)(=O)c3cn(C)cn3)ccc2O[C@@H](C)CCCCO[C@H]1CN(C)S(=O)(=O)c1cn(C)cn1 | inactive
57 | COc1ccc2c3c([nH]c2c1)[C@@H](CO)N(CC1CCCCC1)C[C@]13CCN(CC1)C(=O)NC1CCCC1 | inactive
58 | C[C@H](CO)N1C[C@H](C)[C@H](CN(C)Cc2cccc(F)c2)OCc2ccccc2-c2c(n(C)c3ccccc23)C1=O | active
59 | C[C@H](CO)N1C[C@H](C)[C@H](CN(C)Cc2ccccc2)OCCCC[C@H](C)Oc2ccc(NC(=O)NC3CCCCC3)cc2C1=O | inactive
60 | COc1ccc(S(=O)(=O)Nc2ccc3c(c2)CC(=O)N([C@H](C)CO)C[C@H](C)[C@@H](CN(C)C(=O)Nc2c(C)noc2C)O3)cc1 | inactive
61 | COCCNC(=O)C[C@@H]1CC[C@H]2[C@@H](COC[C@H](O)CN2S(=O)(=O)c2ccccc2F)O1 | inactive
62 | CCCNC(=O)N(C)C[C@@H]1Oc2cc(-c3ccccc3F)ccc2S(=O)(=O)N([C@@H](C)CO)C[C@@H]1C | inactive
63 | CO[C@@H]1CN(C)C(=O)c2cc(NC(=O)c3cnccn3)ccc2OC[C@@H](C)N(CCC(F)(F)F)C[C@H]1C | inactive
64 | COc1ccc(S(=O)(=O)N(C)C[C@H]2OCCCC[C@H](C)Oc3ccc(NC(=O)Nc4ccccc4)cc3C(=O)N([C@@H](C)CO)C[C@H]2C)cc1 | inactive
65 | COc1ccc(S(=O)(=O)N(C)C[C@H]2OCCCC[C@H](C)Oc3ccc(NC(=O)Nc4ccc5c(c4)OCO5)cc3C(=O)N([C@H](C)CO)C[C@H]2C)cc1 | inactive
66 | C[C@@H]1CN([C@H](C)CO)C(=O)c2cc(NC(=O)C3CCCCC3)ccc2O[C@@H](C)CCCCO[C@H]1CN(C)C(=O)c1ccccc1 | inactive
67 | C[C@H]1CN([C@@H](C)CO)C(=O)Cc2cc(NC(=O)Nc3ccc(C(F)(F)F)cc3)ccc2O[C@@H]1CN(C)Cc1ccncc1 | active
68 | CCOc1nc2cccc(C(=O)OCc3oc(=O)oc3C)c2n1Cc1ccc(-c2ccccc2-c2noc([O-])n2)cc1.[K+] | inactive
69 | C[C@H]1CN([C@@H](C)CO)C(=O)c2cccc(NC(=O)Nc3ccc4c(c3)OCO4)c2O[C@@H]1CN(C)Cc1ccc(Oc2ccccc2)cc1 | inactive
